Screens from PubChem.
The list is not random: actives were taken first. Their share in the collection is about 2.5%.
ASK1 primary – inhibitors of human ASK1 kinase | hit rate 0.99% among 22,000 | Q99683 | AID 1159602 | inhibition, % at 7.44 µM | AlphaScreen MKK6 phosphorylation by ASK1, luminescence; in the data active means inhibition above about 35%;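 further: 0% = median of compound wells and 100% = no enzyme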
ULK1 primary – inhibitors of human ULK1 kinase; hit rate 1.9% among 30,000; inhibition, % at 5.96 µM; O75385; AlphaScreen Atg13 phosphorylation by ULK1, luminescence; in the data active means inhibition above about 43%;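 further: 0% = median of compound wells and 100% = no enzyme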
Target sequence (O75385 whole entry, looked up): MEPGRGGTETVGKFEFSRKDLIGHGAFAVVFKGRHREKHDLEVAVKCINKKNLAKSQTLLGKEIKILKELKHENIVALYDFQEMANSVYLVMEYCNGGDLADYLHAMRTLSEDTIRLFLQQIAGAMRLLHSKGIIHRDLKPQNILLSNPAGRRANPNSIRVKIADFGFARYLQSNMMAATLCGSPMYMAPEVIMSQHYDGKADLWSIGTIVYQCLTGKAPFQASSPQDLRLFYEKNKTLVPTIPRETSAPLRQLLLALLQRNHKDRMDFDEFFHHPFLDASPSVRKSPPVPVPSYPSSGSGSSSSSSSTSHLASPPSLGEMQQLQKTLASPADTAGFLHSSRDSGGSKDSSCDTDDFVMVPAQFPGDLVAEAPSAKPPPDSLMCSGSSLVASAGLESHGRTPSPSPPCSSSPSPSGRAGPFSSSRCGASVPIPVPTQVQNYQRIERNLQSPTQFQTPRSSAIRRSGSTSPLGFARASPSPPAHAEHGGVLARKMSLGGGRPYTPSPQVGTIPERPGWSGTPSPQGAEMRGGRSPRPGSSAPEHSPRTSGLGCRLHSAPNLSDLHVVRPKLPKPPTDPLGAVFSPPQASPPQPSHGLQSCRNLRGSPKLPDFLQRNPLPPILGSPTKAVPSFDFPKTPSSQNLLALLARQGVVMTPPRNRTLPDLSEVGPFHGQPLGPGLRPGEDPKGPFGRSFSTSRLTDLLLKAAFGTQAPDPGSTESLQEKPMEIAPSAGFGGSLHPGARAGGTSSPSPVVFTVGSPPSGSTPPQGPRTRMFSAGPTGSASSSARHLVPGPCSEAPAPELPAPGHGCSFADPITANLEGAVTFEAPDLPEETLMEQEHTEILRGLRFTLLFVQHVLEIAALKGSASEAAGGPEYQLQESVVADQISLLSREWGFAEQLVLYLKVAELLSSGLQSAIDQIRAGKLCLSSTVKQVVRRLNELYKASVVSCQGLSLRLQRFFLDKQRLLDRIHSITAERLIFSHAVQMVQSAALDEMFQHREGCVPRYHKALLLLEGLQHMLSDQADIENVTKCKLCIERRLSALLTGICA
The depositor's hits bear a star.

`Cc1cnc(Nc2ccc(-n3ccnc3)cc2)nc1NC1CC1` gave ASK1 primary 9.0 and ULK1 primary 52.3*.
`OC1CCC(Nc2nc(Nc3ccccc3)c3ncn(-c4ccccc4)c3n2)CC1` (stereo unspecified) gave ASK1 primary -1.2 and ULK1 primary 2.8.
For COc1cc(Nc2nc(Nc3ccc(-n4ccnc4)cc3)ncc2C)cc(OC)c1OC the results were ASK1 primary 12.3 and ULK1 primary 59.8*.
COc1ccc(CCNC(=O)c2ccnc(Nc3ccccn3)c2)cc1 was read as ASK1 primary 2.5 and ULK1 primary -0.7.
For O=C(NCc1cccnc1)c1ccc2nc(-c3ccccc3)sc2c1 the results were ASK1 primary 1.1 and ULK1 primary -21.9.
Screening Cc1cnc(Cl)nc1NCCN1CCOCC1 returned ASK1 primary 2.8 and ULK1 primary 8.7.
For c1ccc2[nH]c(CNc3nc(Nc4ccncc4)nc4c3ncn4-c3ccsc3)nc2c1 the results were ASK1 primary 18.2 and ULK1 primary 48.9*.
For O=C(NCc1ccccc1)C1CCN(c2ccc(Nc3ccccc3)nn2)CC1 the results were ASK1 primary -10.2 and ULK1 primary 1.6.
`Cn1ccc2cc(-c3cc(NCCCN4CCCC4=O)ncn3)ccc21` gave ASK1 primary 16.8 and ULK1 primary 1.1.
Screening CCCNC(=O)c1csc(Nc2ncccn2)n1 returned ASK1 primary -6.2 and ULK1 primary 13.1.
For CCCNc1cc(C)nc(-c2ccc(N3CCOCC3)nc2)n1 the results were ASK1 primary -2.9 and ULK1 primary 0.5.
`CC(=O)Nc1ccc(Nc2ccnc(-c3ccccc3)n2)cc1` gave ASK1 primary -7.8 and ULK1 primary -3.6.
Cc1cc(Nc2ccc(N3CCOCC3)cc2)nc(N2CCN(Cc3ccc4c(c3)OCO4)CC2)n1 was read as ASK1 primary 42.5* and ULK1 primary 0.2.
Screening COc1ccc(C(=O)Nc2ccc(-c3cn[nH]c3)cc2N2CCN(C)CC2)cc1 returned ASK1 primary -13.5 and ULK1 primary 5.3.
`COc1cc(Nc2nc(Nc3ccc4ncccc4c3)ncc2C)cc(OC)c1OC` gave ASK1 primary 15.8 and ULK1 primary 63.4*.
Cc1cncc2c(S(=O)(=O)N3CC[C@@H](NC(=O)C(O)c4ccc(Cl)cc4)C3)cccc12 (stereo partly specified) was read as ASK1 primary -1.3 and ULK1 primary -5.9.
For COc1cc(Nc2nc(Nc3nccc4ccccc34)nc3nc[nH]c23)cc(OC)c1OC the results were ASK1 primary -8.3 and ULK1 primary 1.3.
`COc1cc(NC(=O)C(N)c2ccc(Cl)cc2)c(F)cc1-c1cn[nH]c1` (stereo unspecified) gave ASK1 primary 12.6 and ULK1 primary 64.8*.
Screening N[C@H]1CC[C@@H](C(=O)Nc2ccc3[nH]ncc3c2)C1 returned ASK1 primary 6.3 and ULK1 primary 72.2*.
Screening FC(F)(F)c1cccc(CNc2nc(-c3ccccc3)nc3c2ncn3-c2ccccc2)c1 returned ASK1 primary -15.5 and ULK1 primary 4.7.
`CC(C)n1cnc2c(Nc3ccc4c(c3)OCO4)nc(NCc3ccc4c(c3)OCO4)nc21` gave ASK1 primary 39.9* and ULK1 primary -11.1.
For Oc1cccc2[nH]ccc12 the results were ULK1 primary 19.7.
CCN(CC)c1nc(NCCCN2CCCC2=O)nc(Oc2ccccc2)n1 was read as ASK1 primary -14.5 and ULK1 primary -1.7.
`c1ccc(Nc2ccnc(-c3csc4ccccc34)n2)cc1` gave ASK1 primary -7.1 and ULK1 primary -17.1.
Screening c1ccc(Nc2nc(NCCOc3ccccc3)c3ncn(-c4ccccc4)c3n2)cc1 returned ASK1 primary 0.6 and ULK1 primary -14.9.
For CC(=O)Nc1ccc(Nc2nc(-c3ccc(C(N)=O)cc3)nc3c2ncn3C(C)C)cc1 the results were ASK1 primary 5.7 and ULK1 primary 74.9*.
Cn1cc(-c2ccc3cnc(Nc4ccc(-n5cnc(N6CCOCC6)n5)cc4)nc3c2-c2ccccc2)cn1 was read as ASK1 primary -16.5 and ULK1 primary -78.2.
Screening CN1CCN(C(=O)c2ccc(-c3cccc(C(=O)NC4CCN(Cc5ccccc5)CC4)n3)cc2)CC1 returned ASK1 primary 0.7 and ULK1 primary -5.0.
`COc1ccccc1N1C(=O)c2cccc3c(C(=O)O)ccc(c23)C1=O` gave ULK1 primary 6.7.
Screening COc1nc(N/N=C/c2cccc3ccccc23)nc(N2CCOCC2)n1 returned ULK1 primary -7.8.
Cc1ncn(-c2ccc(Nc3ncc4ccnc(-c5cnn(C)c5)c4n3)cc2)n1 was read as ASK1 primary -0.4 and ULK1 primary 9.8.
Screening Cc1ncn(-c2ccc(Nc3ncc(Cl)c(-c4ccnn4C)n3)cc2)n1 returned ASK1 primary -7.8 and ULK1 primary 64.4*.
NC(=O)c1ccccc1Nc1nc(Nc2ccc(N3CCCC3=O)cc2)ncc1Cl was read as ASK1 primary -99.5 and ULK1 primary 92.0*.
For O=C1c2c(O)ccc(O)c2C(=O)c2c(NCCNCCO)ccc(NCCNCCO)c21 the results were ULK1 primary 42.6*.
Screening CC(C)n1cnc2c(Nc3ccc(N4CCOCC4)cc3)nc(Nc3cccc(N(C)C)c3)nc21 returned ASK1 primary 35.1 and ULK1 primary 20.1.
`O=C(/C=C/c1ccccc1)c1cccc(N2C(=O)C=CC2=O)c1` gave ULK1 primary 55.4*.
CCCNC(=O)C1CCN(c2ccc(Nc3nc4ccccc4n3C)nn2)CC1 was read as ASK1 primary -0.8 and ULK1 primary 18.8.
CC(C)n1cnc2c(N)nc(Nc3ccc(C(F)(F)F)cc3)nc21 was read as ASK1 primary 4.4 and ULK1 primary 17.2.
Oc1ccc(CCNc2nc(NCc3cccnc3)nc3c2ncn3Cc2ccc(C(F)(F)F)cc2)cc1 was read as ASK1 primary 5.7 and ULK1 primary -14.6.
Screening Cn1cc(-c2ccc3cnc(Nc4ccc(C(=O)N5CCOCC5)cc4)nc3c2)cn1 returned ASK1 primary -2.5 and ULK1 primary 72.7*.
Screening CNC(=O)c1cnccc1Nc1cc(Nc2ccc3c(c2)CC(=O)N3)ncc1C(F)(F)F returned ASK1 primary -1.3 and ULK1 primary 19.0.
Screening Clc1nccc(Nc2ccccc2)n1 returned ASK1 primary -24.1 and ULK1 primary -5.2.
O=C(Nc1ccc(N2CCOCC2)cc1)c1cccc(Nc2ccc(-n3ccnc3)cc2)n1 was read as ASK1 primary -3.2 and ULK1 primary 49.9*.
For CC(=O)n1nc(C)c(S(=O)(=O)N2CCc3ccccc3C2)c1C the results were ULK1 primary -5.5.
Screening CC(=O)Nc1ccc(NC(=O)c2cccc(Nc3nccc4ccccc34)c2)cc1 returned ASK1 primary -21.5 and ULK1 primary 21.6.
For Cc1ccc(-c2cccc3cnc(Nc4cccc(C(=O)N5CCN(C)CC5)c4)nc23)cn1 the results were ASK1 primary 9.1 and ULK1 primary 61.6*.
Screening CCC(=N)c1ccc(OC)c2cccc(NC)c12 returned ULK1 primary 64.4*.
For Nc1nc(NCc2ccc3c(c2)OCO3)cc(Nc2ccc(N3CCOCC3)cc2)n1 the results were ASK1 primary 33.0 and ULK1 primary 15.9.
Cc1cc(NCc2ccccc2)nc(Nc2cnccn2)n1 was read as ASK1 primary -1.7 and ULK1 primary 4.5.
